Source: PubChem BioAssay
Bead autofluor = counter-screen for toxin protease inhibitors: compound fluorescence; fluorescence intensity (no concentration beside the values); compound autofluorescence counterscreen, microsphere flow cytometry; active compounds read high; 3.1% of 360,000 active; in the data active = fluorescence intensity above about 16000; inconclusive = no clear call, values can overlap the other calls
PfHsp40 yeast = rescue of PfHsp40-mediated yeast toxicity | S. cerevisiae expressing PfHsp40, growth rescue, ATP luminescence | growth rescue, % at 12.5 µM | 0.68% of 340,000 active; in the data active = growth rescue above about 28%, passing the limit was not always enough; inconclusive = no clear call, values can overlap the other calls;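 note: yeast W303a lacking pdr1 and pdr3 grown in galactose medium; growth measured after three days at 30 °C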
Anthrax LF inh2 = blocks Bacillus anthracis lethal factor protease. P15917. multiplex microsphere protease cleavage assay, LF. inhibition, % at 10 µM. 0.12% of 360,000 active. AID 588501; note: plate controls were buffer without enzyme for full effect and enzyme alone for no effect
BoNT-F LC inh = BoNT F light chain protease inhibition; Multiplex microsphere protease cleavage assay, flow cytometry; 0.22% of 360,000 active; inhibition, % at 10 µM; AID 588497; in the data active = inhibition above about 35%, passing the limit was not always enough; inconclusive = no clear call, values can overlap the other calls; note: plate controls were buffer without enzyme for full effect and enzyme alone for no effect
MazF activator = MazEF (E. coli) toxin RNase activation. FAM/BHQ RNA-DNA oligo cleavage fluorescence, 5 h. activation, % at 20 µM. 0.32% of 350,000 active; in the data active = activation above about 50%
Target sequence (P0AE70 whole entry, looked up): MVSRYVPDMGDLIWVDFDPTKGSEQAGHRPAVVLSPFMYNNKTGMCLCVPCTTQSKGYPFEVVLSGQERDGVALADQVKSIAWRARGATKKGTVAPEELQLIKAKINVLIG
BoNT-A LC inh2 = blocks Botulinum neurotoxin A light chain protease | multiplex microsphere protease substrate cleavage, flow cytometry | 0.17% of 360,000 active | AID 588499 | inhibition, % at 10 µM; note: plate controls were buffer without enzyme for full effect and enzyme alone for no effect
* = called active by the depositor; ? = inconclusive; . = not tested or not shown. The list is not random: actives were taken first. Their share in the collection is about 4.3%. Cut-off read from the data, not from the text of the source, unless noted: active = inhibition above about 30%; inconclusive = no clear call, values can overlap the other calls; inactive = below that.

SMILES	Bead autofluor	PfHsp40 yeast	Anthrax LF inh2	BoNT-F LC inh	MazF activator	BoNT-A LC inh2
CCC(=O)NC(=S)NNC(=O)c1ccc([N+](=O)[O-])cc1	20381*	1	-4	0	8	0
CN1CCC=C(C(=O)N2c3ccccc3Sc3ccc(Cl)cc32)C1	3891	23	6	?	-2	?
COCCCN=CC1=C(O)CC(C)(C)CC1=O	23898*	1	-3	-1	4	?
Cc1ccc(C2C(C#N)=C(N)SC(N)=C2C#N)cc1	11739	3	7	9	-494	12
COc1ccc(Cc2nnc(NC(=O)c3ccc(OC(C)=O)cc3)s2)cc1OC	3108	-1	2	35*	-15	4
COc1ccc(NC(=O)CSc2nc(C)c3c(c2C#N)CCCC3)cc1	21814*	0	0	-2	-3	0
O=C(C1CC1)N1CCC(c2nc(-c3ccc(S(=O)(=O)N4CCCC4)cc3)no2)CC1	5669	1	0	0	4	1
COc1ccc(CCCC(=O)NCCc2ccccc2)c(C)c1	3585	40*	4	24	1	-1
COc1cccc(-n2nnc3c(=O)n(Cc4ccccc4F)cnc32)c1	21710*	-1	0	-5	20	-3
O=C(COC(=O)c1n[nH]c2ccccc12)NC(=O)NC1CCCC1	2964	1	-2	-5	-3	0
CCC(C)N1CNc2c(c(=O)[nH]c(=S)n2-c2cccc(C)c2)C1 (stereo unspecified)	3672	-2	-2	-4	4	-1
COc1ccc(C(=O)NC(CC(C)C)C(=O)O)cc1OC (stereo unspecified)	20991*	0	-3	-4	14	?
CCOC(=O)c1cccc(NC(=O)CN(c2ccc(OC)cc2)S(=O)(=O)c2c(C)noc2C)c1	20239*	-1	-2	-2	-3	0
CCOC(=O)N1CCN(C(=O)c2oc3ccc(S(=O)(=O)N4CCCCC4)cc3c2C)CC1	18639*	0	-10	7	3	4
Cc1ccccc1OCC1CNC(=O)O1 (stereo unspecified)	2006	0	2	0	-4	0
C=CCN1C(=O)c2ccccc2NC1c1cc(Br)cs1 (stereo unspecified)	3568	0	-1	-13	-2	0
CC(C)(C)OC(=O)NCCCCCNC(=O)c1nc[nH]c1C(=O)NCc1ccc(CNC(=O)OC(C)(C)C)cc1	3870	3	-9	-14	-2	0
COc1ccc(-n2nnc3c(=O)n(Cc4cc(C)ccc4C)cnc32)cc1	17509*	0	3	16	3	11
O=C(N1CCOCC1)N1CCN(c2nc(-c3ccccc3)cs2)CC1	22285*	-2	2	0	-2	1
COc1ccc(Cl)cc1S(=O)(=O)N(C)CC(=O)N1CCOCC1	4458	1	-1	1	2	1
COc1cccc(-n2nc(C(N)=O)c(O)cc2=O)c1	2088	-1	-1	-4	3	-1
O=C(Nc1cccc2ccccc12)NC1CCCCC1	4575	-1	-11	-9	4	-3
CCN(CC)C(=O)CSc1nc2ncccc2[nH]1	24215*	0	0	-4	9	?
COc1ccc(S(=O)(=O)N(C)c2ccc(C(=O)NCCC(C)C)cc2)cc1	19593*	6	0	4	-10	?
COc1ccc(OC)c(C(=O)c2coc3ccc(O)c(CN(C)C)c23)c1	3315	-1	-1	?	7	1
SMILES	Bead autofluor	PfHsp40 yeast	Anthrax LF inh2	BoNT-F LC inh	MazF activator	BoNT-A LC inh2
Cc1c2cc[n+](CCN3CCCCC3)cc2c(C)c2c1[nH]c1ccc(O)cc12	2619	53*	-84	-158	-15	0
COc1ccc2oc(C)c(C(=O)c3ccc(C)cc3)c2c1	3931	0	6	7	-5	-4
Cc1ccc(NC(=O)n2ncc3c(C)cccc32)cc1F	4096	-1	4	-4	0	-1
CCc1cccc(CC)c1NC(=O)C1CN(S(=O)(=O)c2ccccc2)CCN1S(=O)(=O)c1ccccc1 (stereo unspecified)	2655	2	3	-6	3	2
NC(=O)CSc1nnc(-c2ccco2)n1-c1ccc(F)cc1	3673	.	0	0	-15	0
CC1CCCCN1C(=O)COC(=O)C1CCN(S(=O)(=O)c2ccc3c(c2)OCCO3)CC1 (stereo unspecified)	17025*	-1	-8	-80	4	-46
CCCCNC(=S)NCc1ccc2c(c1)cc(C)n2C	3100	0	-42	-76	15	30*
CCOC(=O)Cn1c(=O)oc2cc(S(=O)(=O)N(CCN(C)C)Cc3ccccc3)ccc21	23509*	0	-5	-4	-4	-2
COc1cc(NC(=O)COc2cc(C)cc3oc(=O)cc(C)c23)cc(OC)c1OC	2910	.	-9	0	-4	0
O=C(c1ccc(S(=O)(=O)N2CCC(c3nc4ccccc4s3)CC2)cc1)N1CCOCC1	23501*	-1	1	-2	12	-4
O=C(O)c1cn(-c2ccccc2)nc1-c1ccncc1	4743	-1	1	-9	-1	0
O=P(OC1CCCCC1)(OC1CCCCC1)C(O)c1c(Cl)cccc1Cl (stereo unspecified)	17127*	2	0	-5	0	-2
Cc1ccc(SC(C)C(=O)Nc2cccc(N(C)S(C)(=O)=O)c2)cc1 (stereo unspecified)	19657*	0	-15	10	5	6
CC(Oc1ccccc1F)C(=O)NNC(=O)Cc1ccc(S(=O)(=O)N2CCOCC2)s1 (stereo unspecified)	6061	-2	109*	86*	1	100*
Cc1ccc(S(=O)(=O)N2CCN(S(C)(=O)=O)C2)cc1	7383	-2	-1	-15	-3	0
COc1cccc(/C=N/n2c(=S)n(C)c3cc(C)c(C)cc32)c1OC	22389*	0	-3	-4	-4	?
Cc1nnc(SCC(=O)NCc2ccccc2)[nH]c1=O	17403*	-2	-1	-6	-6	-3
Fc1cccc(/C=N/Nc2nncc3ccccc23)c1	3485	-2	25	14	-2	-1
CCCSc1ccc([C@H]2N[C@@](C)(C(=O)OC)[C@H]3C(=O)N(C)C(=O)[C@@H]23)cc1OC	4619	-3	-1	-2	0	-1
Cc1cc(OCCSc2nnc(-c3cccs3)n2C)ccc1Cl	4625	2	-4	8	-3	0
Cc1ccc(-c2nc3cc(NC(=O)C(C)C)ccc3o2)cc1C	24088*	-1	0	-2	-3	0
Cc1ccccc1N=Nc1c(C)[nH]n(C(N)=S)c1=O	2492	4	-3	0	4	0
O=C(COC(=O)/C=C/c1ccc([N+](=O)[O-])cc1)NC1CCCCC1	4176	0	-2	9	7	8
O=C(Nc1nc(-c2ccccc2)c(-c2ccccc2)o1)c1ccc(F)cc1	3584	418*	-8	-13	16	-1
Cc1ccc(CNc2ccc3c(c2)OCO3)cc1	15077	1	-17	-24	59*	17
